In PubChem BioAssay AID434958 (Southern Research Specialized Biocontainment Screening …, 2010):
Out of some 1,200 compounds screened, about 400 (33%) were called active. How the calls were made is not given here. Not all results are given here. Results with a measured potency or affinity are listed apart.

Test: mammalian cell cytotoxicity, dose response, cytotoxicity control (AID 434958);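 further: cells exposed to compound for 72 hours before readout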
Conditions: cytotoxicity counter-screen; series mostly up to 40 µM

| Compound | outcome |
| --- | --- |
| COc1ccc(-c2csc(NC(=O)c3c(C)noc3C)n2)cc1 | inactive |
| O=C1CCNc2c(Cl)cccc21 | inactive |
| Cc1ccc(NC(=O)CSc2nnc([C@@H]3CCCN3C(=O)OC(C)(C)C)o2)c(C)c1 | inactive |
| CCCCCNCc1cccc(Br)c1 | inactive |
| O=C1C2CCN(CC2)C1Cc1ccc(OCCOc2ccccc2)cc1 (stereo not drawn) | inactive |
| Nc1ccc(C(=O)O)c(O)c1 | inactive |
| COc1ccc(C(=O)NC(=S)Nc2ccc(S(=O)(=O)Nc3cc(C)on3)cc2)cc1OC | inactive |
| Cc1nn(C)c(C(=O)NC(=S)Nc2ccccc2Br)c1Cl | inactive |
| Cc1cc(C(=O)Nc2nnc(-c3ccccc3)s2)no1 | inactive |
| O=C(Nc1ccc(F)cc1)c1sc2cc(C(F)(F)F)cnc2c1-c1cccs1 | inactive |
| CCOc1ccc(-c2nnc(-c3cccs3)o2)cc1OCC | inactive |
| CC(=O)c1c(C)[nH]c(C(=O)OCC(=O)Nc2nnc(-c3ccccc3)o2)c1C | inactive |
| Cc1ccc(NC(=O)CCS(=O)(=O)c2cccc3nonc23)cc1 | inactive |
| O=C(OCC(=O)c1ccc[nH]1)C1=COCCO1 | inactive |
| COc1ccc(C(=O)n2c(SC)nc3cc4c(cc32)OCCO4)cc1 | inactive |
| Cc1ccc(OC(=O)COc2ccccc2)c(-n2nc3ccccc3n2)c1 | inactive |
| N#Cc1c(SCC(=O)O)nc(N2CCCCC2)c2c1CCCC2 | inactive |
| Cc1cccc(C)c1OCC(=O)NNC(=O)CNC(=O)c1ccc(OC(F)F)cc1 | inactive |
| CCn1c(SCc2nc(-c3cccs3)no2)nnc1-c1c[nH]c2ccccc12 | inactive |
| C=C(C)COc1ccc(-c2nc(N)ncc2Oc2ccc(OC)cc2)c(O)c1 | inactive |
| COc1cccc(CNC(=O)C(Cc2ccccc2)n2cccc2)c1 (stereo not drawn) | inactive |
| CC(=O)C1=C(C)NC(SCC(=O)c2ccccc2)=C(C#N)C1CC(C)C (stereo not drawn) | inactive |
| Nc1nc2ccccc2n1C(=O)c1cccs1 | inactive |

| Compound | outcome |
| --- | --- |
| COCCNC(=O)COc1ccc(Oc2ccccc2)cc1 | inactive |
| O=C(COc1ccccc1)NNC(=O)c1cc2ccccc2oc1=O | inactive |
| O=C1Nc2c(ccc(Cl)c2Cl)C(=O)C1(F)c1ccccc1 (stereo not drawn) | inactive |
| CCOC(=O)c1cnn(-c2ncnc3sc4c(c23)CCC4)c1N | inactive |
| Cc1cc(C(=O)Nc2ccc(Br)cc2F)n(-c2ccccc2)n1 | inactive |
| Cc1cc(=O)n2c(-c3ccccc3C)n[nH]c2n1 | inactive |
| CC(=O)Nc1ccc(S(=O)(=O)Nc2cccc3cccnc23)cc1 | inactive |
| Cc1ccc(NC(=O)/C=C\C(=O)O)c([N+](=O)[O-])c1 | inactive |
| Cc1ccc(C)c(SCC(=O)OCC(=O)N2CC(C)OC(C)C2)c1 (stereo not drawn) | inactive |
| COc1ccccc1CNC(=O)COC(=O)C1=COCCO1 | inactive |
| O=C(CC1SC(=O)NC1=O)Oc1ccc(/C=N/NC(=O)c2ccccc2O)cc1 (stereo not drawn) | inactive |
| Cc1oc(C(C)(C)C)cc1C(=O)Nc1ccc2c(c1)OCCO2 | inactive |
| CCOC(=O)c1ccc(NC(=O)Cc2coc3cc4c(cc23)CCC4)cc1 | inactive |
| O=C(COC(=O)C1CC1)c1c[nH]c2ccccc12 | inactive |
| COc1ccc2[nH]c3c(c2c1)CCN=C3C | inactive |
| C=CCN(C(=O)CN1CCOCC1)c1nc(C)c(-c2ccccc2)s1 | inactive |
| N#CCOC(=O)/C=C/c1ccc2c(c1)OCO2 | inactive |
| CCc1cc2c(-c3ccccc3)cc(=O)oc2cc1OC(C)C(C)=O (stereo not drawn) | inactive |
| COc1cc(NC(=O)c2cccc(Cl)c2)c(OC)cc1NC(=O)CN1CCCCC1 | inactive |
| COc1ccc(NC(=O)c2cc(Br)ccc2Cl)c(OC)c1 | inactive |
| Cc1cccc(NC(=S)NC2CC3C=CC2C3)c1 (stereo not drawn) | inactive |
| CCSc1nnc(NC(=O)Cn2cnc3ccccc3c2=O)s1 | inactive |
| CCC(C(=O)NC1C(=O)N2C(C(=O)O)=C(CSc3nnc(C)s3)CSC12)c1ccccc1 (stereo not drawn) | inactive |

| Compound | outcome |
| --- | --- |
| Cc1ccc(-n2nnnc2Sc2nc([N+](=O)[O-])nn2C)c(C)c1 | inactive |
| Cn1nnnc1SCC(=O)Nc1ccccc1[N+](=O)[O-] | inactive |
| O=C(Nc1ccccc1)Nc1csc2ccccc12 | inactive |
| O=C(NC1CCCCC1)C1CCN(c2nccs2)CC1 | inactive |
| O=C(NC1c2ccccc2-c2ccccc21)c1ccco1 | inactive |
| C/C(=N/NC(=O)c1cccs1)c1ccc(NC(=O)COc2ccc(Cl)cc2)cc1 | inactive |
| Cc1ccc(/C=N/NC(=O)c2cccs2)s1 | inactive |
| CCOc1ccc2nc(NC(=O)c3cnccn3)sc2c1 | inactive |
| Cc1cc(C)c(-c2c(O)c3ccccc3n(C)c2=O)c(C)c1 | inactive |
| Cc1cc(Br)ccc1NC(=O)CN1C(=O)C2CC=CCC2C1=O (stereo not drawn) | inactive |
| COc1cc(OC)cc(-c2c(C#Cc3ccsc3)c3cc(-c4ccc(OC)nc4)ccc3n2C)c1 | inactive |
| CCOc1cccc(=O)c2c(C)n(Cc3ccccc3)c(C)c12 | inactive |
| CCOc1cc(N2CCOCC2)c(OCC)cc1NC(=O)c1cc(C)cc(C)c1 | inactive |
| Cn1c(=O)[nH]c(=O)c2c1nc(Br)n2CCC(=O)c1ccccc1 | inactive |
| C=CCSc1nnc2c(n1)OC(c1c(C)[nH]n(-c3ccccc3)c1=O)Nc1ccccc1-2 (stereo not drawn) | inactive |
| CCCCCc1ccc(-c2ccc(/C=C/C(N)=O)cc2)nc1 | inactive |
| CN1c2ccccc2C(=O)NC1c1ccc([N+](=O)[O-])s1 (stereo not drawn) | inactive |
| Cc1cccc(Cl)c1NC(=S)NN | inactive |
| CCOC(=O)c1sc(NC(=O)Cn2nnc3sc4c(c3c2=O)CCC(C(C)(C)C)C4)nc1C (stereo not drawn) | inactive |
| CC1CCCN(C(=O)C2CCN(c3ncnc4c3nc3n4CCCCC3)CC2)C1 (stereo not drawn) | inactive |
| CCOC(=O)NC1c2ccccc2Oc2ccccc21 | inactive |
| O=C(NNC(=O)c1ccc(Oc2cc(Cl)cc(Cl)c2)o1)c1ccccc1 | inactive |
| CC(=O)c1ccccc1OCCOc1ncnc2sccc12 | inactive |

| Compound | outcome |
| --- | --- |
| COc1ccc([N+](=O)[O-])cc1NS(=O)(=O)c1ccc(C(=O)N2CCCC2)cc1 | inactive |
| O=C(Cc1ccccc1)NC(=S)Nc1ccc(N2CCCCC2)cc1 | inactive |
| CC(=O)c1ccc(NC(=S)Nc2ccc(N3CCOCC3)cc2)cc1 | inactive |
| Cc1ccc(CNC(=O)c2cn(C)c3ccc(S(=O)(=O)N4CCOCC4)cc3c2=O)cc1 | inactive |
| Cc1cccc2nc(COc3ccc4ccccc4c3Br)cn12 | inactive |
| COC(=O)C1=C(C)NC(=O)/C1=C\c1cc(C)n(-c2cc(C)cc(C)c2)c1C | inactive |
| CCOC(=O)CNC(=O)c1cccnc1Oc1ccc(Cl)cc1 | inactive |
| COc1ccccc1NS(=O)(=O)c1cccc(N2CC(O)=C(c3ccccc3)C2=N)c1 | inactive |
| O=C(CCN1C(=O)c2ccccc2S1(=O)=O)Nc1ccc(Cl)cc1 | inactive |
| CCC(=O)NC(=S)Nc1ccc(NC(=O)c2ccccc2[N+](=O)[O-])cc1 | inactive |
| CC(/C=N/NC(=O)c1cc(-c2cccs2)[nH]n1)=C\c1ccccc1 | inactive |
| Cc1ccc(C)c(SCc2noc(C(=O)NCC3CCCO3)c2C(=O)O)c1 (stereo not drawn) | inactive |
| O=C(O)Cc1csc(Nc2cccc(Cl)c2)n1 | inactive |
| COC(=O)c1ccc(/C=N/Nc2nc(-c3ccc(C)cc3)cs2)cc1 | inactive |
| CCOC(=O)N1CCN(CC(=O)Nc2nnc(C(F)(F)F)s2)CC1 | inactive |
| COC(=O)N1C(=O)[C@](Cc2ccccc2)(c2ccccc2)N1C(=O)OC | inactive |
| CCC(=O)Nc1cc(OC)c(NC(=O)c2ccccc2)cc1OC | inactive |
| COc1ccc(Nc2cc(C(=O)NCc3ccco3)c3ccccc3n2)c(OC)c1 | inactive |
| CC(C)C(=O)Nc1ccc(NC(=S)NC(=O)c2ccc([N+](=O)[O-])cc2)cc1 | inactive |
| Cn1c(O)c(C2=c3ccccc3=NC2=O)[nH]c1=S | inactive |
| C=CCNC1=C(Cl)C(=O)N(c2cccc(Cl)c2Cl)C1=O | inactive |
| O=C(CN1C(=O)c2cccc([N+](=O)[O-])c2C1=O)N1CCN(c2ccc(F)cc2)CC1 | inactive |
| CCCn1nc2cc(C(=O)NCCCCc3ccccc3)ccc2c1OCC | inactive |

| Compound | outcome |
| --- | --- |
| Cc1cc(C)c(O)c(-c2cc(C(=O)NCc3ccccc3)[nH]n2)c1 | inactive |
| COCCCNc1nc(SCc2ccccc2)nc2sc3c(c12)CCC3 | inactive |
| CCC(CC)c1nnc(NC(=O)c2ccc(N3CCCCC3)c([N+](=O)[O-])c2)s1 | inactive |
| Cc1cc2ccccc2n1CCNC(=O)COc1ccccc1 | inactive |
| Cc1ccc(C(=O)NCCc2nnc3ccc(SCC(=O)Nc4ccccc4C)nn23)cc1 | inactive |
| CCN(CC)c1ccc(S(=O)(=O)N2CCOCC2)cc1NC(=O)CSc1cccc[n+]1[O-] | inactive |
| O=C(CNc1ccccc1Cl)Nc1cc(S(=O)(=O)N2CCOCC2)ccc1Cl | inactive |
| CC(=O)COc1ccc2c3c(c(=O)oc2c1C)CCCCC3 | inactive |
| CCOC(=O)Cn1nc(-c2ccc(C)cc2)c2ccccc2c1=O | inactive |
| CCOC(=O)C1CCN(C(=O)CCCCn2c(=O)[nH]c3ccccc3c2=O)CC1 | inactive |
| Cc1ccc(NC(=O)C2(c3ccccc3)CC2(Cl)Cl)cc1C (stereo not drawn) | inactive |
| Cc1ccccc1OCC(=O)Nc1ccccc1N1CCCCC1 | inactive |
| CCOc1cc(/C=N\Nc2ccc([N+](=O)[O-])cc2)ccc1OCC(=O)Nc1ccc(C)c(C)c1 | inactive |
| CN(C)C(=O)c1ccc(-n2nc(C(F)(F)F)c3c2CCCC3)cc1 | inactive |
| CC(=O)Nc1cccc(/C(C)=N/NC(N)=S)c1 | inactive |
| Cc1c(-c2ccccc2)cnc2c(C)cccc12 | inactive |
| Cc1cc(NC(=O)COc2nnc(-c3ccccc3)c3ccccc23)no1 | inactive |
| Cc1cc(NC(=O)CSc2ncnc3c2cnn3-c2ccccc2)no1 | inactive |
| CCOC(=O)c1ccc(C(=O)NNC(=O)C2CC=CCC2)cc1 (stereo not drawn) | inactive |
| O=C(Nc1ccccc1)c1c2c(nc3ccccc13)CCCC2 | inactive |
| CC12CCC(C/C1=N/NC(=O)Nc1ccccc1)C2(C)C (stereo not drawn) | inactive |
